Most compounds without a hit are left out; they make up all but 1.4% or so of the library.
LDHA block: LDHA (human) enzyme inhibition; P00338; purified LDHA, NADH/diaphorase-resazurin fluorescence; active compounds read low; activity change, % (values are at about 110 or 230 µM); 480,000 tested, 0.15% active; AID 1347041; in the data active = activity change below about -30%; inconclusive = mostly about -25% to -30%
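Human LDH5 at 2 nM final in Tris HCl pH 7.4 with 0.06 mM NADH and 0.2 mM pyruvate, reacted 5 minutes at room temperature. Remaining NADH coupled via diaphorase/resazurin; resorufin fluorescence read at 0 and 20 minutes, normalized to enzyme-free and DMSO wells.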
TrxR1 substrate: substrates of rat thioredoxin reductase 1. 390,000 tested, 0.01% active. purified TrxR1 substrate turnover, NADPH consumption readout. Potency, µM (top dose mostly 114 µM). AID 588456. O89049; note: nearly all actives have a fitted effect of over 50% in size
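Rat TrxR1, dispensed at 90 nM, was prereduced with 400 uM NADPH (final) for 5 min at ~22 deg C, then incubated with compound 15 min before 400 uM selenite. A first-read NADPH fluorescence drop versus no-compound background flagged substrates.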
PKM2 act: activators of human pyruvate kinase M2. P14618. purified PKM2, Kinase-Glo ATP luminescence, activation; response scale: 0% is enzyme alone, no compound. Potency, µM (highest dose often 57.5 µM), usual class: activators. AID 1631. 260,000 tested, 0.34% active; note: nearly all actives have a fitted effect of over 55% in size
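Kinase-Glo luminescence reports ATP generated from ADP (0.1 mM) and PEP (0.5 mM) by purified hPK-M2 after 1 h at room temperature, pH 7.2 imidazole buffer; intermediate enzyme activity allows detecting inhibitors and activators.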
mIDH1 inhibitor: blocks human mutant IDH1 R132H enzyme; IDH1-R132H enzyme, NADPH consumption, diaphorase/resazurin fluorescence; Potency, µM (top dose mostly 76.6 µM), most hits filed as inhibitors; 390,000 tested, 0.093% active; AID 602179; note: nearly all actives have a fitted effect of over 65% in size
Target sequence (O75874 whole entry R132H, stated change not applied): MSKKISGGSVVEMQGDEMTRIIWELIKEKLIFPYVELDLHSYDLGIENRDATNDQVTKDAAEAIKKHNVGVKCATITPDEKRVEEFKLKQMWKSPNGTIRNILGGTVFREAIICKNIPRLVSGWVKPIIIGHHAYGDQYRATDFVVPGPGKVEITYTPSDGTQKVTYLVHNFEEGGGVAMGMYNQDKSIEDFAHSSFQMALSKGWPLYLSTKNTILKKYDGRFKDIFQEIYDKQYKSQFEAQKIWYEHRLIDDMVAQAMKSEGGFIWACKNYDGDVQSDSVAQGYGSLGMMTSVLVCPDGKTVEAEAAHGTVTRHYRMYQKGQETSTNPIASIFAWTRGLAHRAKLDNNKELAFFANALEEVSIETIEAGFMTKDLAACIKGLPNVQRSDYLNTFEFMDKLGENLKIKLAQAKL
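IDH1-R132H (0.5 ug/mL) preincubated 30 min with compound, then NADPH (0.016 mM) and alpha-KG (2 mM) added; 80 min at RT, pH 7.5. Remaining NADPH coupled via diaphorase/resazurin to fluorescence (540/590 nm); concentration-response curves normalized to no-enzyme control.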
TrxR1 inh: inhibitors of rat thioredoxin reductase 1; O89049; recombinant rTrxR1, NADPH fluorescence consumption, selenite substrate; Potency, µM (doses to about 114 µM), hits mostly inhibitors; 390,000 tested, 1% active; AID 588453; note: nearly all actives have a fitted effect of over 65% in size
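Rat TrxR1 (90 nM in the dispensed reagent) was pre-reduced with 400 uM NADPH for 5 min at room temperature, then incubated with compound for 15 min. After 400 uM selenite was added, NADPH fluorescence (Ex 340/Em 450 nm) was followed for 8 min.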
GLS inhibitor: glutaminase GLS (human) inhibition | O94925 | GLS enzymatic activity, qHTS titration | Potency, µM (highest dose often 45.5 µM), hits mostly inhibitors | 410,000 tested, 0.21% active | AID 624170
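Read-out is an Amplex red fluorescence increase coupled through glutamate oxidase and HRP, measured before and after 30 min room-temperature incubation. hKGA is in 45 mM KH2PO4 (pH 8.2) with 0.02% Tween-20; glutamine added as 1mM solution.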
Each line names hits and unclear results; the compound was inactive in the other large screens. Unless noted, calls come from the whole dose curve; as a rule, active = well fitted curve in the direction sought with a large enough effect; inconclusive = small, poorly fitted or top-dose-only effect, or another doubt; inactive = no such curve, though single readings can be large; an effect the other way counts as inactive or inconclusive.

CC(NC(=O)/C(=C\c1cccc(Br)c1)NC(=O)c1ccco1)C(=O)O (stereo not given)	none (no result: TrxR1 substrate, PKM2 act, mIDH1 inhibitor, TrxR1 inh, GLS inhibitor)
CCC1Oc2ccc(C)cc2N(CC(=O)NC2CCCCC2)C1=O (stereo not given)	none
COc1nc(-c2ccccc2)ncc1S(=O)(=O)c1ccccc1	PKM2 act 15.8µM
CC(=O)Nc1ccc(S(=O)(=O)[C@H]2CS(=O)(=O)C[C@@H]2N2CCOCC2)cc1	none (no result: TrxR1 substrate, PKM2 act, mIDH1 inhibitor, TrxR1 inh, GLS inhibitor)
Cn1c(=O)[nH]c(=O)c2c1nc(Br)n2C/C=N/NC(=O)c1ccccc1	none
CCn1nc(C)cc1-c1nnc(Sc2ncc([N+](=O)[O-])s2)n1C	TrxR1 inh 0.35µM, GLS inhibitor inconclusive (no result: PKM2 act)
CC(=O)c1c(C)oc2ccc(NS(=O)(=O)c3ccc(C)cc3)cc12	none
CCC1CCCCN1S(=O)(=O)c1ccc(NC(=O)c2nc(S(C)(=O)=O)ncc2Cl)cc1 (stereo not given)	TrxR1 inh 7.08µM
CCOc1ccc(-n2c(=S)sc3c(=O)[nH]c(SCC(=O)N4CCC(C)CC4)nc32)cc1	GLS inhibitor 7.1µM
Nc1ccc(S(=O)(=O)c2cc(O)c3ccccc3c2O)cc1	TrxR1 inh 2.82µM, GLS inhibitor inconclusive (no result: PKM2 act)
COC(=O)C1=C(C)N(c2cccc3ccccc23)C(=O)C1	TrxR1 inh 25µM, GLS inhibitor inconclusive
COC(=O)[C@@]1(Cc2ccc(F)cc2)[C@H]2c3cc(C(=O)N4CCCC4)n(Cc4ccc(C)c(F)c4F)c3C[C@H]2CN1C(=O)c1ccccc1	none (no result: TrxR1 substrate, mIDH1 inhibitor, TrxR1 inh)
CC(C)C(=O)N1CCC(NC(=O)CCn2ccc3ccccc32)CC1	none (no result: TrxR1 substrate, PKM2 act, mIDH1 inhibitor, TrxR1 inh, GLS inhibitor)
COc1cc(OC)cc(C(=O)Nc2ccc(NC(=O)c3ccco3)c(C)c2)c1	TrxR1 inh 25µM
O=C(Cn1sc2ccccc2c1=O)Nc1ccc(Br)cc1	GLS inhibitor 7.1µM (no result: TrxR1 substrate, PKM2 act, TrxR1 inh)
O=C(Nc1cccc(Cl)c1)Nc1nnc([C@H]2C[C@H](O)[C@@H](CO)O2)s1	LDHA block -30.4 (no result: TrxR1 substrate, PKM2 act, mIDH1 inhibitor, TrxR1 inh)
Cn1c(=O)[nH]c(=O)c2c1nc(Br)n2CCC(=O)c1ccccc1	TrxR1 inh 18µM
C[n+]1cnc(-c2ccccc2)cc1-c1ccccc1	LDHA block -49
CCCn1nc(C(=O)NCC(c2ccccc2)N2CCCC2)ccc1=O (stereo not given)	none (no result: TrxR1 substrate, PKM2 act, mIDH1 inhibitor, TrxR1 inh, GLS inhibitor)
Cc1ccc(-c2csc(NC(=O)/C=C/c3ccco3)c2C(=O)O)cc1	PKM2 act inconclusive, TrxR1 inh 35µM
Cc1ccc(NC(=O)CC2SC(=O)N(c3ccccc3)C2=O)cc1 (stereo not given)	TrxR1 inh inconclusive, GLS inhibitor 11.2µM
COc1ccccc1N1C(=O)C=C(Sc2nc(C)cc(C)n2)C1=O	PKM2 act inconclusive, TrxR1 inh 2.82µM, GLS inhibitor 7.94µM
COc1ccc(C(=O)C(C)Oc2ccc(C#N)cc2OC)cc1 (stereo not given)	none (no result: TrxR1 substrate, PKM2 act, mIDH1 inhibitor, TrxR1 inh, GLS inhibitor)
O=C1CC(Sc2nnc(-c3ccccc3O)o2)C(=O)N1c1ccccc1 (stereo not given)	TrxR1 inh inconclusive
Cn1c(=O)[nH]c(=O)c2c1nc([N+](=O)[O-])n2Cc1ccccc1	TrxR1 inh 6.3µM
CCN1CCN(CCOc2ccccc2-c2ccccc2)CC1	LDHA block -33.5
O=C(/C=C/c1ccco1)Nc1cc(Cl)ccc1C(=O)O	TrxR1 inh 13µM, GLS inhibitor inconclusive
CN(Cc1ccccc1)C(=C(Cl)Cl)C(=C1NCCN1)[N+](=O)[O-]	none
CCN(CC)C(=O)CSc1nc(-c2ccc(C)cc2)nc2c1Cc1c(CO)cnc(C)c1O2	TrxR1 inh 20µM (no result: PKM2 act)
O=C(Cn1sc2ccccc2c1=O)Nc1ccc(Cl)cc1	GLS inhibitor 7.1µM (no result: TrxR1 substrate, PKM2 act, TrxR1 inh)
CCOc1ccccc1N1CCN(C(=O)CN2C(=O)NC3(CCCC3)C2=O)CC1	none (no result: PKM2 act)
CCOC(=O)c1cnc2ccc(C(=O)OC)cc2c1NCCCN1CCOCC1	none
Cc1nn(CC(=O)N2CCc3ccccc32)c(C)c1S(=O)(=O)N1CCCC(C(=O)NC(C)C)C1 (stereo not given)	none (no result: TrxR1 substrate, PKM2 act, mIDH1 inhibitor, TrxR1 inh, GLS inhibitor)
CN(C)c1ccc(C(=S)N2CCN(c3ccc([N+](=O)[O-])cc3)CC2)cc1	none
COc1cccc(/C=N/n2c(C3CCCCC3)n[nH]c2=S)c1O	TrxR1 inh inconclusive, GLS inhibitor 7.9µM (no result: PKM2 act)
COc1cc(C(C2C(=O)CC(C)(C)CC2=O)C2C(=O)CC(C)(C)CC2=O)ccc1O	TrxR1 inh 14µM (no result: PKM2 act)
C#CCOCCOCCOCCNc1nc(N2CCN(C(=O)[C@H](CCCCN)n3cc([C@@H](N)[C@H](C)CC)nn3)CC2)nc(N2CCN(C(=O)[C@H](CCC(=O)O)n3cc([C@@H](N)CCCCN)nn3)CC2)n1	TrxR1 inh inconclusive (no result: PKM2 act)
CCN(CC)CCNC(=O)c1cn(CC)c2cc(N3CCN(C(=O)c4ccco4)CC3)c(F)cc2c1=O	none
O=C(/C=C/c1ccccc1[N+](=O)[O-])Nc1ccccc1	none
NC(=O)c1cc(-c2csc(NC3CCCC3)n2)ccc1O	none (no result: TrxR1 substrate, PKM2 act, mIDH1 inhibitor, TrxR1 inh, GLS inhibitor)
CCN(CC)C(=O)c1noc2c1CC(C(C)(C)C)CC2 (stereo not given)	none (no result: TrxR1 substrate, PKM2 act, mIDH1 inhibitor, TrxR1 inh, GLS inhibitor)
CC1(C)CC(=O)C(CS(=O)(=O)c2ccccc2)=C(Cl)C1	TrxR1 inh 28.2µM
CCN(CC)CCCNC(=O)c1cn(CC)c2cc(N3CCN(C(=O)c4ccco4)CC3)c(F)cc2c1=O	TrxR1 inh 70.8µM (no result: PKM2 act)
O=C(CSc1nnc(-c2cccnc2)s1)Nc1cccc(C(=O)O)c1	none
CCN1C(SCC(=O)N2CCCC2)=NS(=O)(=O)c2ccccc21	none (no result: TrxR1 substrate, PKM2 act, mIDH1 inhibitor, TrxR1 inh, GLS inhibitor)
O=C(CC1Sc2ncnn2C1=O)Nc1ccccc1 (stereo not given)	TrxR1 inh 4.47µM
CCOc1ccc(C(=O)C(CCC(CN(C)C)C(=O)c2ccc(OCC)cc2)CN(C)C)cc1 (stereo not given)	TrxR1 inh 2.82µM
Nc1ncn(C(=S)Nc2ccccc2)n1	TrxR1 inh 15.8µM (no result: PKM2 act)
